About 83,000 compounds went through this panel and 20% of them were active in at least one assay; those are over-represented in the sample as a whole.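 The test compound was applied at a single concentration to cells in 96-well plates for 48 hours, and percent growth was recorded.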 The source made the active and inactive calls. The calls were made as follows: active = growth percent below 10; inactive = the rest.
How the values were obtained:
Test in all cases: NCI-60 one-dose screen, 48 h (100 = growth as untreated, 0 = no growth, -100 = all killed)
Conditions in all cases: 10 µM unless noted
[1] = test system: DU-145 prostate
[2] = test system: K-562 leukemia
[3] = test system: MALME-3M melanoma
[4] = test system: MDA-MB-231 breast
[5] = test system: RXF 393 renal
[6] = test system: SF-268 CNS
[7] = test system: SF-295 CNS
[8] = test system: SF-539 CNS
[9] = test system: UACC-257 melanoma
[10] = test system: M14 melanoma
[11] = test system: HCT-15 colon
[12] = test system: HT29 colon
[13] = test system: SNB-75 CNS
[14] = test system: SNB-19 CNS
[15] = test system: U251 CNS
[16] = test system: PC-3 prostate
[17] = test system: SK-MEL-5 melanoma
[18] = test system: UACC-62 melanoma
[19] = test system: LOX IMVI melanoma
[20] = test system: SK-MEL-28 melanoma

Measured: growth

CC(C)(C)c1ccc(/C=C/C(=O)Nc2ccc(O)cc2)cc1
inactive: [1] 70.3% | [3] 67% | [4] 53% | [5] 90.9% | [6] 59.7% | [7] 79.5% | [8] 40.6% | [9] 64.9% | [10] 28.4% | [11] 43.4% | [12] 18.7% | [13] 96.6% | [14] 83.3% | [15] 72.8% | [16] 59% | [17] 51.4% | [18] 55.1% | [20] 86.5%
active: [2] 4.2% | [19] -3.96%

CN1CCN(C(=O)c2c3c(n4ccccc24)C(=O)c2ncccc2C3=O)CC1
inactive: [1] 56.8% | [2] 54.1% | [3] 72.1% | [4] 79.5% | [5] 60.8% | [6] 52.9% | [7] 73.5% | [8] 58% | [9] 97.7% | [10] 49% | [11] 46% | [12] 93.3% | [13] 39.9% | [14] 50.4% | [15] 66.5% | [16] 54.8% | [17] 65.6% | [18] 39.3% | [19] 30.3% | [20] 103%

COc1cc(Cn2ncc3ccc(NC(=O)c4cc5ccccc5oc4=N)cc32)cc(OC)c1OC
inactive: [1] 88.5% | [2] 16.3% | [3] 54% | [4] 54.4% | [5] 73.3% | [6] 85.8% | [7] 63.6% | [8] 29.5% | [9] 98.8% | [10] 29.5% | [11] 27.2% | [12] 15.8% | [13] 90.9% | [14] 70.9% | [15] 62.9% | [16] 47.1% | [17] 61.6% | [18] 55.2% | [19] 63.6% | [20] 51.3%

COc1cc(/C=C/C(=O)N2CCN(C(=O)c3cc(OC)c(OC)c(OC)c3)CC2)ccc1OCCCN1C(=O)c2cccc3cccc(c23)C1=O
inactive: [1] 79.1% | [2] 78.7% | [3] 125% | [4] 101% | [5] 74.2% | [6] 90.6% | [7] 71.9% | [8] 99.9% | [9] 101% | [10] 99.3% | [11] 72% | [12] 91.8% | [13] 93.1% | [14] 99.5% | [15] 83.4% | [16] 25.5% | [17] 75.5% | [18] 64.3% | [19] 68.8% | [20] 81.9%

COc1cc(/C=N/n2c(CN3CCOCC3)nc3ccccc3c2=O)cc(OC)c1OC
inactive: [1] 115% | [2] 97.2% | [3] 106% | [4] 102% | [5] 117% | [6] 98.1% | [7] 98.6% | [8] 97.9% | [9] 97% | [10] 102% | [11] 106% | [12] 103% | [13] 94.4% | [14] 95.7% | [15] 98.7% | [16] 101% | [17] 101% | [18] 97.6% | [19] 100% | [20] 99.3%

COc1cc2ncn3c(=O)c4c5c(sc4nc3c2cc1OC)CCCC5
inactive: [1] 105% | [2] 146% | [3] 89.8% | [4] 90.6% | [5] 105% | [6] 94.3% | [7] 101% | [8] 99.2% | [9] 119% | [10] 91.2% | [11] 99.9% | [12] 91.8% | [13] 85.1% | [14] 93.2% | [15] 98.7% | [16] 87.6% | [17] 102% | [18] 93.4% | [19] 98.6% | [20] 106%

O=C(Nc1ccccc1Cl)Oc1ccc(-c2ccccc2)cc1
inactive: [1] 120% | [2] 110% | [3] 122% | [4] 107% | [5] 109% | [6] 119% | [7] 114% | [8] 95.1% | [9] 111% | [10] 107% | [11] 104% | [12] 103% | [13] 84.2% | [14] 98.4% | [15] 112% | [16] 99.8% | [17] 99.9% | [18] 89% | [19] 106% | [20] 151%

COc1ccccc1CNCCCN1C(=O)c2ccc3c4c(ccc(c24)C1=O)C(=O)N(CCCNCCCCN)C3=O
active: [1] -71.1% | [2] 3.21% | [3] -80.7% | [4] 9.4% | [5] -80.9% | [6] 0.101% | [7] 0.192% | [8] -75.3% | [9] -71.8% | [10] -80.2% | [12] -23.9% | [13] -95.3% | [14] -57.8% | [15] -67.4% | [16] -11.8% | [17] -98.3% | [18] -60.1% | [19] -16.3% | [20] -94.1%
inactive: [11] 12.7%

CCCCCCCCCCCC(c1ccccc1)[N+](C)(C)C (stereo not given)
active: [3] 5.27% | [5] -61% | [12] 3.96% | [13] -15.3% | [16] -18.8% | [17] -80.1% | [18] 6.22% | [19] -36.8%
inactive: [1] 39.8% | [2] 19% | [4] 21.1% | [6] 13.2% | [7] 55.1% | [8] 15.8% | [9] 20% | [10] 11.2% | [11] 93.4% | [14] 25.2% | [15] 18.3% | [20] 31.6%

CNC(=O)c1cc(Oc2cccc3nc(Nc4ccc(F)c(Cl)c4)ccc23)ccn1
inactive: [1] 93.2% | [2] 26% | [3] 40.2% | [4] 62.7% | [5] 75.3% | [6] 54.5% | [7] 87% | [8] 55.9% | [9] 40% | [10] 51.8% | [11] 16.5% | [12] 81.4% | [13] 87.6% | [14] 43.6% | [15] 26.7% | [16] 30.8% | [17] 12.3% | [18] 25.3% | [19] 27% | [20] 65.7%

CCCCCCN(CCCCCC)c1ccc(/C=C2/SC(=O)N(c3nc(N4CCCC4)nc(N4CCCC4)n3)C2=O)c(C)c1
inactive: [1] 77.3% | [2] 37.5% | [3] 71.5% | [4] 85.7% | [5] 84.7% | [6] 73.2% | [7] 56.7% | [8] 114% | [9] 72.6% | [10] 69.3% | [11] 57.9% | [12] 51.8% | [13] 83.3% | [14] 84.4% | [15] 53.9% | [16] 53.2% | [17] 58.6% | [18] 52.7% | [19] 71.8% | [20] 74.3%

CCc1c2c(nc3ccc(OC(=O)NCc4ccc(B5OC(C)(C)C(C)(C)O5)cc4)cc13)-c1cc3c(c(=O)n1C2)COC(=O)[C@]3(O)CC
active: [1] 3.45% | [3] -44.1% | [5] -61.9% | [6] -5.02% | [7] -0.543% | [8] -47.1% | [9] -44.5% | [10] -16.1% | [13] -22.1% | [14] 1.93% | [15] -33.3% | [17] -87.4% | [18] -80.5% | [19] -71.6% | [20] 3.27%
inactive: [2] 10.8% | [4] 13% | [11] 10.4% | [12] 25.2% | [16] 14.7%

CC1SC(c2ccc(OCc3ccccc3)cc2)N(NC(=O)C(O)(c2ccccc2)c2ccccc2)C1=O (stereo not given)
inactive: [1] 89.6% | [2] 40.9% | [3] 72.3% | [4] 76.5% | [5] 51.4% | [6] 71.4% | [8] 74.4% | [9] 78.3% | [10] 57.2% | [11] 60.9% | [12] 38.1% | [13] 77.5% | [14] 69.3% | [15] 66% | [16] 30.1% | [17] 94.9% | [18] 63.7% | [19] 58.9% | [20] 78.2%
active: [7] -20.7%

COc1ccc(CN2C(=O)C(Cl)=C(Nc3cccc(C(F)(F)F)c3)C2=O)cc1
inactive: [1] 84.9% | [2] 27.9% | [3] 52.1% | [4] 46.6% | [5] 23.6% | [6] 33.7% | [7] 38.1% | [9] 54.9% | [10] 63.5% | [11] 34.8% | [12] 57.1% | [13] 66.9% | [14] 44.7% | [15] 28.2% | [16] 19.2% | [17] 63.3% | [18] 58.1% | [19] 25.2% | [20] 55.2%
active: [8] 7.41%

c1coc(-c2c3ccc(=[N+]4CCCCC4)cc-3oc3cc(N4CCCCC4)ccc23)c1
active: [1] -96.2% | [2] -49.9% | [3] -71.9% | [4] -56.5% | [5] -93.8% | [6] -83.4% | [7] -75.2% | [8] -93.3% | [9] -75.4% | [10] -94.3% | [11] -80.7% | [12] -80.9% | [13] -67.8% | [14] -93.2% | [15] -85.2% | [16] -73.8% | [17] -90.7% | [18] -81.3% | [19] -87.2% | [20] -88.7%

O=C(COc1ccc(/C=C2\Oc3ccccc3C2=O)cc1)Nc1nc2ccccc2s1
inactive: [2] 27.9% | [3] 24.5% | [4] 44.8% | [5] 14.2% | [6] 13.4% | [7] 628% | [9] 110% | [10] 95.4% | [11] 98.2% | [12] 93.2% | [14] 92.4% | [16] 13.7% | [17] 95.6% | [18] 82.4% | [20] 137%
active: [1] -74.8% | [8] -88.3% | [13] -16.2% | [15] 4.73% | [19] -71.7%

Reference: PubChem BioAssay (NCI)
